According to PubChem BioAssay (NCATS):
Records with an inconclusive call do not appear. Active and inactive are the calls of the source. Calls come from the whole dose curve; as a rule, active = well fitted curve in the direction sought with a large enough effect; inconclusive = small, poorly fitted or top-dose-only effect, or another doubt; inactive = no such curve, though single readings can be large; an effect the other way counts as inactive or inconclusive.

How the values were obtained:
[1] = COV-362 Cancer Cell Toxicity qHTS against the NCATS CANVASS Library (AID 1347352); conditions: COV-362 viability, CellTiter-Glo luminescence, 72 h; series mostly up to 38.3 µM
Method in brief: (§1)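 qHTS cytotoxicity: compounds tested in 11 concentrations on 1000 seeded cells per well over 72 h; bortezomib served as control; signal from CellTiter-Glo luminescence.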

[2] = A2780 Cisplatin Sensitive Ovarian Cancer Cell Toxicity qHTS against the NCATS CANVASS Library (AID 1347353); conditions: A2780 ovarian cancer viability, ATPLite luminescence, 72 h; at 46.1 µM (top of the series); note: nearly all actives have a fitted effect of over 60% in size
Method in brief: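 Seventy-two-hour exposure of cisplatin-sensitive A2780 ovarian cells to an 11-concentration qHTS series; cytotoxicity is inferred from loss of ATPLite luminescence. Bortezomib titration served as positive control.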

[3] = UWB1.289-WTBRCA1 Cancer Cell Toxicity qHTS against the NCATS CANVASS Library (AID 1347354); conditions: UWB1.289-WTBRCA1 viability, CellTiter-Glo luminescence, 72 h; series mostly up to 38.3 µM
From the text: Natural products and their derivatives continue to be wellsprings of nascent therapeutic potential. However, many laboratories have limited resources for biological evaluation, leaving their previously isolated or synthesized compounds largely or completely untested. To address this issue, the Canvass library of natural products was assembled (https://tripod.nih.gov/canvass), in collaboration with academic and industry researchers, for quantitative high-throughput screening (qHTS) across a diverse set of cell-based and biochemical assays. The pure (>85% purity by liquid chromatography/mass spectrometry [LC/MS]) Canvass library of 346 natural products were submitted by 45 academic laboratories and companies around the world. […] The library was formatted into 1536-well plates and evaluated in 50 qHTS (in an 11-pnt concentration series) bioassays with broad scope of disease-relevant mechanisms. The resulting data set from 50 different assays was then systematically analyzed to identify overall trends and specific natural products with interesting biological activities. […]
Cancer Cell Toxicity COV-362, OV-KATE, OV-SAHO, UWB1.289, UWB1.289-WTBRCA1, HEK-293, HPAF-II, Panc-1005, SW1088, and U-118MG-screen protocol. […] Luminescence signal was acquired via the ViewLux plate reader (PerkinElmer) using a clear filter, 2 second exposure and 2x binning settings.

[4] = HEK-293 Cancer Cell Toxicity qHTS against the NCATS CANVASS Library (AID 1347355); conditions: HEK-293 viability, CellTiter-Glo luminescence, 72 h; at 46.1 µM (top of the series); note: nearly all actives have a fitted effect of over 65% in size
Method in brief: as §1

[5] = HPAF-II 24hr Apoptosis Induction qHTS against the NCATS CANVASS Library (AID 1347356); conditions: HPAF-II caspase-3/7 Caspase-Glo luminescence; series mostly up to 46.1 µM
Method in brief: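 Apoptosis induction in HPAF-II pancreatic cancer cells is measured as caspase-3/7 luminescence after a 24-hour exposure to compounds.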

[6] = HEK293 18hr Apoptosis Induction qHTS against the NCATS CANVASS Library (AID 1347357); conditions: HEK293 caspase-3/7 Caspase-Glo luminescence; series mostly up to 46.1 µM
From the text: (§2) Natural products and their derivatives continue to be wellsprings of nascent therapeutic potential. However, many laboratories have limited resources for biological evaluation, leaving their previously isolated or synthesized compounds largely or completely untested. To address this issue, the Canvass library of natural products was assembled (https://tripod.nih.gov/canvass), in collaboration with academic and industry researchers, for quantitative high-throughput screening (qHTS) across a diverse set of cell-based and biochemical assays. The pure (>85% purity by liquid chromatography/mass spectrometry [LC/MS]) Canvass library of 346 natural products were submitted by 45 academic laboratories and companies around the world. […] The library was formatted into 1536-well plates and evaluated in 50 qHTS (in an 11-pnt concentration series) bioassays with broad scope of disease-relevant mechanisms. The resulting data set from 50 different assays was then systematically analyzed to identify overall trends and specific natural products with interesting biological activities. […] The luminescence is proportional to the amount of caspase activity in the assay reaction. […]
Cancer Cell Apoptosis Assay 1. […] Luminescence signal was acquired via the ViewLux plate reader (PerkinElmer) using a clear filter, 20 second exposure and 2x binning settings.

[7] = HPAF-II 12hr Apoptosis Induction qHTS against the NCATS CANVASS Library (AID 1347358); conditions: HPAF-II caspase-3/7 Caspase-Glo luminescence; series mostly up to 46.1 µM
Method in brief: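 Apoptosis in HPAF-II pancreatic cancer cells is scored as caspase 3/7 luminescence following a 12-hour exposure to an 11-point compound series.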

[8] = HEK293 24hr Apoptosis Induction qHTS against the NCATS CANVASS Library (AID 1347359); conditions: HEK293 caspase-3/7 activation, Caspase-Glo luminescence; series mostly up to 46.1 µM
Method in brief: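 Caspase-3/7 activation measured as luminescence from the DEVD-based Caspase-Glo reagent, 15 min at room temperature, following 24-hour compound treatment of HEK293 cells.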

[9] = HPAF-II 18hr Apoptosis Induction qHTS against the NCATS CANVASS Library (AID 1347360); conditions: HPAF-II caspase-3/7 luminescence; series mostly up to 46.1 µM
Method in brief: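 Apoptosis was scored as caspase-3/7 activity in HPAF-II pancreatic cancer cells treated 18 hours with an 11-point concentration series.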

[10] = HEK293 12hr Apoptosis Induction qHTS against the NCATS CANVASS Library (AID 1347361); conditions: HEK293 caspase-3/7 Caspase-Glo luminescence; series mostly up to 46.1 µM
From the text: as §2
Cancer Cell Apoptosis Assay 1. […] Luminescence signal was acquired via the ViewLux plate reader (PerkinElmer) using a clear filter, 20 second exposure, and 2x binning settings.

Measured: outcome

COc1ccc2[nH]cc(CCNC(C)=O)c2c1
inactive: all assays above
